The entries come from a sample that favours hits as a whole.
LmPK inh: qHTS Assay for Inhibitors of Leishmania Mexicana Pyruvate Kinase (LmPK) | Q27686 | purified LmPK, Kinase-Glo ATP luminescence, 1 h | Potency, µM (series often up to 57.5 µM), usual class: inhibitors | 290,000 tested, 0.37% active | AID 1721, 2009
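Screened at intermediate enzyme activity to detect both inhibitors and activators: LmPK at 0.1 nM, with a 0.5 nM enzyme column as activation reference. PEP 0.5 mM, ADP 0.1 mM; ATP detected by luminescence after 1 h.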
Cycloheximide cs: Cycloheximide Counterscreen for Small Molecule Inhibitors of Shiga Toxin | 300,000 tested, 12% active | cell reporter, cycloheximide protein synthesis inhibition counterscreen | max response, % | AID 2314, 2010; in the data active = max response mostly above about 13%, no sharp cut-off; inactive = mostly below about 14%; also: read at 38.3 µM for the half of the compounds with a filed dose
Tb PYK inh: qHTS of Trypanosoma Brucei Inhibitors; Potency, µM (top dose mostly 76.8 µM), actives largely listed as inhibitors; TbPYK enzyme, Kinase-Glo Plus ATP luminescence, 45 min; AID 624173, 2012; 410,000 tested, 0.12% active; pyruvate kinase (Trypanosoma brucei), Q57TT1; also: nearly all actives have a fitted effect of over 50% in size
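Assay buffer: 50 mM TEA pH 7.2, 100 mM KCl, 10 mM MgCl2, 0.05% BSA, 0.01% Tween-20. Pyruvate kinase from T. brucei plus substrate met compound, then ADP (130 uM final). Luminescence was read post 45 min RT.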
Shiga inhibitor: A qHTS for Small Molecule Inhibitors of Shiga Toxin. Vero cells, Shiga toxin protein synthesis inhibition reporter. 290,000 tested, 9.2% active. inhibition, % at 38.7 µM. AID 2315, 2010; in the data active = inhibition mostly above about 28%, no sharp cut-off; inactive = mostly below about 43%
Giardia FBPA inh: qHTS Assay for Inhibitors of Fructose-1,6-bisphosphate Aldolase from Giardia Lamblia | purified Giardia FBPA | Potency, µM (titrated, usually from 59.6 µM), hits mostly inhibitors | 290,000 tested, 0.71% active; also: nearly all actives have a fitted effect of over 55% in size
Target sequence (A8B2U2 whole entry, looked up): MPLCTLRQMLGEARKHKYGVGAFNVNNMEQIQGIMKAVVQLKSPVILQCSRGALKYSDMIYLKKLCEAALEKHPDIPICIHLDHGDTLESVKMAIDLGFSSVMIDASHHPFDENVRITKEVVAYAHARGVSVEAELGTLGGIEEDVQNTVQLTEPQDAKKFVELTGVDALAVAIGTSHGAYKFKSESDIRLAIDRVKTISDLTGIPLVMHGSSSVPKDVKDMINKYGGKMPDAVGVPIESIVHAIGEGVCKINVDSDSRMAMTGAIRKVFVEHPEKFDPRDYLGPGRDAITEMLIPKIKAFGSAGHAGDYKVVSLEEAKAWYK
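40 nM FBPA preincubated 10 min at RT with compound (up to 57.5 uM final), then substrate plus GAPDH/TPI/NAD/arsenate coupling and diaphorase/resazurin added. Fluorescence read after 20 min at RT, 525/598 nm.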
RE007 growth inh: qHTS Assay for Inhibitors of the HIV-1 protein Vpr. S. pombe RE007 Vpr strain, BacTiter-Glo ATP luminescence, 24 h. Potency, µM (titrated, usually from 92.2 µM), actives largely listed as inhibitors. 360,000 tested, 0.21% active. AID 651644, 2012; active = well fitted falling curve with a large enough effect; inconclusive = small, poorly fitted or top-dose-only effect; inactive = no such curve, though single readings can be large or run the other way; also: nearly all actives have a fitted effect of over 50% in size
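Fission yeast RE007 carrying one integrated HIV-1 vpr copy, seeded at OD 0.01 in PMG+AL medium with 23 nL pinned compound. Grown 24 h at 30 degrees; viability read by BacTiter-Glo luminescence after 5 min.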
Each line names hits and unclear results; the compound was inactive in the other large screens. Unless noted, calls follow the shape of the dose curve; as a rule, active = well fitted curve in the direction sought with a large enough effect; inconclusive = small, poorly fitted or top-dose-only effect, or another doubt; inactive = no such curve, though single readings can be large; an effect the other way counts as inactive or inconclusive.

CCCN1C(C(=O)c2ccccc2)=C(OC(=O)C(C)(C)C)c2ccccc2S1(=O)=O	none (no result: LmPK inh, Cycloheximide cs, Shiga inhibitor, Giardia FBPA inh, RE007 growth inh)
CC(=O)N(C)c1nnc(-c2ccccn2)s1	Cycloheximide cs 15
Cc1ccccc1OCc1nc2ccccc2c(=O)n1/N=C/c1c[nH]c2ccccc12	none
CC(C)Oc1ccc(/C(O)=C2/C(=O)C(=O)N(CCN3CCOCC3)C2c2ccccc2)cc1 (configuration not stated)	Cycloheximide cs 25, Shiga inhibitor 112
O=C(Nc1ccccc1C(=O)NCCCN1CCOCC1)c1ccc(F)cc1F	none (no result: Giardia FBPA inh)
CC(C)C(Nc1ncnc2c1oc1ccccc12)C(=O)O (configuration not stated)	none
COCCCNCCCOc1ccc(Cl)cc1Br	none (no result: Tb PYK inh)
COc1ccc(C(=O)NN=C2CCCC2)c(OC)c1	Cycloheximide cs 19.6
Cc1ccc(-c2nnc(SCC(=O)c3ccc(Cl)cc3)n2-c2ccccc2)cc1	none (no result: LmPK inh, Cycloheximide cs, Shiga inhibitor, Giardia FBPA inh, RE007 growth inh)
Cc1cc(N(C)N)nc(NC(=O)NS(=O)(=O)c2ccccc2Cl)n1	Cycloheximide cs 16.3, Giardia FBPA inh inconclusive
COc1ccc2cc(C3OCCO3)c(Cl)nc2c1	Cycloheximide cs 60, Shiga inhibitor 128
C/C(=N/NC(=O)c1cccs1)c1c(C)[nH]n(-c2nc3ccccc3s2)c1=O	LmPK inh 20µM, Tb PYK inh inconclusive, RE007 growth inh inconclusive
CCOC(=O)c1sc(NC(=O)c2ccc(Cl)s2)cc1C	Cycloheximide cs 39, Shiga inhibitor 56
Cn1c(C2=C(O)CN(Cc3ccccc3)C2=N)nc2ccccc21	Cycloheximide cs 33, Shiga inhibitor 33
CCOC(=O)C1CCN(c2nnc(N3CCCC3=O)s2)CC1	Cycloheximide cs 23, Shiga inhibitor 43
Cc1ccc(Nc2nc(C)nc3c2oc2ccccc23)cc1	Cycloheximide cs 11
O=C(N/N=C/C(Cl)=C/c1ccccc1)c1cnccn1	Shiga inhibitor 57
Cn1c(NC(=O)/C=C/c2ccccc2)cc(=O)n(C)c1=O	Cycloheximide cs 34
CCCn1cc(S(=O)(=O)c2ccc(CC)cc2)c(=O)c2ccccc21	none (no result: LmPK inh, Cycloheximide cs, Shiga inhibitor, Giardia FBPA inh, RE007 growth inh)
O=C(Nc1cccc(F)c1)c1ccc(-c2ccccc2Cl)o1	Cycloheximide cs 66.2, Shiga inhibitor 105.1
COc1ccc(OC)c(NC(=O)Nc2cccc(OCc3cc(=O)n4cc(C)ccc4n3)c2)c1	none (no result: LmPK inh, Cycloheximide cs, Shiga inhibitor, Giardia FBPA inh, RE007 growth inh)
Cc1cccc(OC(=O)c2nc(SCc3ccccc3F)ncc2Cl)c1	none (no result: LmPK inh, Cycloheximide cs, Shiga inhibitor, Giardia FBPA inh, RE007 growth inh)
O=C(Nc1nc2ccc(F)cc2s1)Oc1ccccc1	none
COc1cc(/C=C2\SC(=S)N(NC(=O)c3ccc(O)c(OC)c3)C2=O)ccc1O	Cycloheximide cs 21
CCOC(=O)C1CCN(Cc2oc(CO)cc(=O)c2O)CC1	Shiga inhibitor 33, Giardia FBPA inh inconclusive
CN1C(C(=O)Nc2ccc(F)cc2F)=CC(c2ccc3c(c2)OCO3)=NS1(=O)=O	none (no result: LmPK inh, Cycloheximide cs, Shiga inhibitor, Giardia FBPA inh, RE007 growth inh)
COc1ccc(/C(O)=C2/C(=O)C(=O)N(CCN3CCOCC3)C2c2ccccn2)cc1 (configuration not stated)	Cycloheximide cs 33, Shiga inhibitor 54, Giardia FBPA inh inconclusive
CC(=O)c1ccc(Nc2nc(C)nc3c2oc2ccccc23)cc1	none (no result: Tb PYK inh, RE007 growth inh)
COc1ccc(NC(=S)NC(=O)CC(C)C)c(OC)c1	Cycloheximide cs 21, Shiga inhibitor 50
COc1ccccc1NC(=O)COC(=O)C1CC2C=CC1C2 (configuration not stated)	Cycloheximide cs 15
CC12CC3CC(C)(C1)CC(C(=O)Nc1nncs1)(C3)C2	none
C=CCNC(=O)c1ccc(-c2nc3ccccc3nc2-c2ccccc2)cc1	none (no result: LmPK inh, Cycloheximide cs, Shiga inhibitor, Giardia FBPA inh)
O=C(Nc1ccccc1)Nc1nnc(Cc2ccc([N+](=O)[O-])cc2)s1	none
Cc1cc(OCCCC(=O)N2CCCCC2)cc(C)c1Cl	Cycloheximide cs 13, Shiga inhibitor 32
CC1CCN(C(=O)c2cc3ccccc3cc2O)CC1	none (no result: Giardia FBPA inh)
Cc1ccc(C(=O)NNC(=S)Nc2cccc3ccccc23)s1	Cycloheximide cs 30, Shiga inhibitor 67
CCOC(=O)/C=C/c1cnn(-c2ccccc2)c1	Cycloheximide cs 89, Shiga inhibitor 169
CC1(C)C(=O)N(CC(=O)Nc2ccc(OC(F)(F)F)cc2)c2ccccc21	none (no result: LmPK inh, Cycloheximide cs, Shiga inhibitor, Giardia FBPA inh, RE007 growth inh)
S=C(NCCN1CCOCC1)Nc1ccc(Cl)cc1	none
Cc1c(/C(O)=C2/C(=O)C(=O)N(CCN3CCOCC3)C2c2ccccn2)cnn1-c1ccccc1 (configuration not stated)	Cycloheximide cs 28, Shiga inhibitor 50, Giardia FBPA inh inconclusive
O=[N+]([O-])c1ccccc1/C=N/N1CCN(c2ccc(Cl)cc2)CC1	none
COc1cccc(Nc2cc(C)nc3ccccc23)c1	none
Cn1c(NC(=O)CCc2ccccc2)cc(=O)n(C)c1=O	Cycloheximide cs 43, Shiga inhibitor 70
COc1ccccc1CN1CC(C(=O)NCCC2=CCCCC2)CCC1=O (configuration not stated)	none (no result: Giardia FBPA inh)
COc1cccc(NC(=O)CNC(=O)c2cccs2)c1	Cycloheximide cs 26, Shiga inhibitor 61
O=C(CSc1nccn1Cc1ccccc1)Nc1ccc2c(c1)OCO2	none (no result: LmPK inh, Cycloheximide cs, Shiga inhibitor, Giardia FBPA inh, RE007 growth inh)

Compound activity (PubChem BioAssay)
